Experimental data as given in PubChem BioAssay (NCI).
About 79,000 compounds went through this panel and 15% of them were active in at least one assay; those are over-represented in the sample as a whole. Unmarked numbers belong to inactive results. Calls of active or inactive are those of the source. No stated cut-off is given here; in the data, active means growth inhibition above about 70%; inactive means the rest.

Columns and labels:
[1] = NCI Yeast Anticancer Drug Screen. Data for the rad50 strain (AID 155);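 further: 0% = growth of vehicle-only cultures of the same strain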; conditions: S. cerevisiae rad50 strain growth inhibition, stronger effect = higher value
Procedure, shortened: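 Yeast carrying a defined DNA repair defect were exposed to test compounds, and growth was compared with vehicle-treated controls to give percent inhibition.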

[2] = NCI Yeast Anticancer Drug Screen. Data for the mec2-1 strain (AID 157); conditions: S. cerevisiae mec2-1 strain, stronger effect = higher value
Procedure, shortened: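 Mutant yeast (mec2-1) grown with compound; growth inhibition relative to vehicle control reported.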

[3] = NCI Yeast Anticancer Drug Screen. Data for the sgs1 mgt1 strain (AID 161);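 further: 0% = growth of cultures given vehicle only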; conditions: S. cerevisiae sgs1 mgt1 strain, stronger effect = higher value
Procedure, shortened: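 This yeast growth screen uses a strain with defined DNA-repair lesions; compound-treated growth is compared with vehicle-treated growth.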

[4] = NCI Yeast Anticancer Drug Screen. Data for the cln2 rad14 strain (AID 165);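 further: 0% = growth equal to vehicle treated cultures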; conditions: S. cerevisiae cln2 rad14 strain, stronger effect = higher value
Procedure, shortened: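 Readout is yeast growth inhibition versus vehicle-treated controls, using a strain with cln2 and rad14 alterations exposed to compound.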

[5] = NCI Yeast Anticancer Drug Screen. Data for the bub3 strain (AID 167); conditions: S. cerevisiae bub3 mutant strain, stronger effect = higher value
Procedure, shortened: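 Compounds were applied to a genetically altered yeast strain carrying a cell-cycle control defect. Growth inhibition was scored against vehicle-treated controls.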

[6] = NCI Yeast Anticancer Drug Screen. Data for the mlh1 rad18 strain (AID 175); conditions: S. cerevisiae mlh1 rad18 strain growth inhibition, stronger effect = higher value
Procedure, shortened: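 Genetically defined yeast (DNA repair-deficient) exposed to compounds; growth inhibition determined relative to vehicle.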

[7] = at 5.0 µM (retest, dose inferred, filed as 0.5)
[8] = at 50.0 µM (retest, dose inferred, filed as 5.0)

Compound: COC(=O)C1=C(C(=O)OC)C2(OC(C)=O)c3ccccc3-c3ccccc3C12 (stereo not given)
- growth inhibition [1, 7]: 72% (active)
- growth inhibition [1, 8]: 98% (active)
- growth inhibition ([1]; at 50.0 µM): 90.2% (active)
- growth inhibition [2, 7]: 92% (active)
- growth inhibition [2, 8]: 99% (active)
- growth inhibition ([2]; at 50.0 µM): 93.5% (active)
- growth inhibition [3, 7]: 43%
- growth inhibition [3, 8]: 98% (active)
- growth inhibition ([3]; at 50.0 µM): 91.6% (active)
- growth inhibition [4, 7]: 86% (active)
- growth inhibition [4, 8]: 99% (active)
- growth inhibition ([4]; at 50.0 µM): 89.6% (active)
- growth inhibition [5, 7]: 92% (active)
- growth inhibition [5, 8]: 98% (active)
- growth inhibition ([5]; at 50.0 µM): 90.2% (active)
- growth inhibition [6, 7]: 73% (active)
- growth inhibition [6, 8]: 99% (active)
- growth inhibition ([6]; at 50.0 µM): 91.2% (active)

Compound: S=P(OC1CC2CCC1C2)(c1ccccc1)c1ccccc1 (stereo not given)
- growth inhibition [1, 7]: 83% (active)
- growth inhibition [1, 8]: 98% (active)
- growth inhibition ([1]; at 50.0 µM): -15.2%
- growth inhibition [2, 7]: 90% (active)
- growth inhibition [2, 8]: 99% (active)
- growth inhibition ([2]; at 50.0 µM): 4.1%
- growth inhibition [3, 7]: 86% (active)
- growth inhibition [3, 8]: 97% (active)
- growth inhibition ([3]; at 50.0 µM): -0.75%
- growth inhibition [4, 7]: 87% (active)
- growth inhibition [4, 8]: 98% (active)
- growth inhibition ([4]; at 50.0 µM): 30.4%
- growth inhibition [5, 7]: 88% (active)
- growth inhibition [5, 8]: 97% (active)
- growth inhibition ([5]; at 50.0 µM): -10.6%
- growth inhibition [6, 7]: 91% (active)
- growth inhibition [6, 8]: 99% (active)
- growth inhibition ([6]; at 50.0 µM): 1.2%

Compound: Cc1ccc2c(-c3ccccc3)c3ccccc3[s+]c2c1
- growth inhibition [1, 7]: 2%
- growth inhibition [1, 8]: 99% (active)
- growth inhibition ([1]; at 50.0 µM): 99.5% (active)
- growth inhibition [2, 7]: 2%
- growth inhibition [2, 8]: 100% (active)
- growth inhibition ([2]; at 50.0 µM): 99.3% (active)
- growth inhibition [3, 7]: 6%
- growth inhibition [3, 8]: 99% (active)
- growth inhibition ([3]; at 50.0 µM): 99.5% (active)
- growth inhibition [4, 7]: 1%
- growth inhibition [4, 8]: 99% (active)
- growth inhibition ([4]; at 50.0 µM): 99% (active)
- growth inhibition [5, 7]: -13%
- growth inhibition [5, 8]: 99% (active)
- growth inhibition ([5]; at 50.0 µM): 99.2% (active)
- growth inhibition [6, 7]: 1%
- growth inhibition [6, 8]: 99% (active)
- growth inhibition ([6]; at 50.0 µM): 99.2% (active)

Compound: O=C(CBr)OCC(Br)CBr (stereo not given)
- growth inhibition [1, 7]: 98% (active)
- growth inhibition [1, 8]: 39%
- growth inhibition ([1]; at 50.0 µM): 99.2% (active)
- growth inhibition [2, 7]: 99% (active)
- growth inhibition [2, 8]: 50%
- growth inhibition ([2]; at 50.0 µM): 99% (active)
- growth inhibition [3, 7]: 99% (active)
- growth inhibition [3, 8]: 36%
- growth inhibition ([3]; at 50.0 µM): 99.3% (active)
- growth inhibition [4, 7]: 97% (active)
- growth inhibition [4, 8]: -4%
- growth inhibition ([4]; at 50.0 µM): 98.8% (active)
- growth inhibition [5, 7]: 99% (active)
- growth inhibition [5, 8]: 83% (active)
- growth inhibition ([5]; at 50.0 µM): 99.3% (active)
- growth inhibition [6, 7]: 99% (active)
- growth inhibition [6, 8]: 49%
- growth inhibition ([6]; at 50.0 µM): 98.8% (active)

Compound: COc1cc(/C=C/[N+](=O)[O-])cc(Br)c1OC
- growth inhibition [1, 7]: 86% (active)
- growth inhibition [1, 8]: 98% (active)
- growth inhibition ([1]; at 50.0 µM): 90.6% (active)
- growth inhibition [2, 7]: 79% (active)
- growth inhibition [2, 8]: 99% (active)
- growth inhibition ([2]; at 50.0 µM): 92.3% (active)
- growth inhibition [3, 7]: 83% (active)
- growth inhibition [3, 8]: 98% (active)
- growth inhibition ([3]; at 50.0 µM): 92.5% (active)
- growth inhibition [4, 7]: 55%
- growth inhibition [4, 8]: 97% (active)
- growth inhibition ([4]; at 50.0 µM): 90.2% (active)
- growth inhibition [5, 7]: 97% (active)
- growth inhibition [5, 8]: 98% (active)
- growth inhibition ([5]; at 50.0 µM): 91.5% (active)
- growth inhibition [6, 7]: 89% (active)
- growth inhibition [6, 8]: 98% (active)
- growth inhibition ([6]; at 50.0 µM): 91.7% (active)

Compound: C[CH2][Sn]([Cl])([CH2]C)[CH2]C
- growth inhibition [1, 7]: 7%
- growth inhibition [1, 8]: 87% (active)
- growth inhibition ([1]; at 50.0 µM): 98.3% (active)
- growth inhibition [2, 7]: 0%
- growth inhibition [2, 8]: 84% (active)
- growth inhibition ([2]; at 50.0 µM): 98.1% (active)
- growth inhibition [3, 7]: 0%
- growth inhibition [3, 8]: 91% (active)
- growth inhibition ([3]; at 50.0 µM): 97.3% (active)
- growth inhibition [4, 7]: -6%
- growth inhibition [4, 8]: 60%
- growth inhibition ([4]; at 50.0 µM): 80.8% (active)
- growth inhibition [5, 7]: -18%
- growth inhibition [5, 8]: 83% (active)
- growth inhibition ([5]; at 50.0 µM): 98.2% (active)
- growth inhibition [6, 7]: 2%
- growth inhibition [6, 8]: 92% (active)
- growth inhibition ([6]; at 50.0 µM): 98.2% (active)

Compound: Cl[C](Cl)(Cl)[Hg][C](Cl)(Cl)Cl
- growth inhibition [1, 7]: 80% (active)
- growth inhibition [1, 8]: 96% (active)
- growth inhibition ([1]; at 50.0 µM): 89.8% (active)
- growth inhibition [2, 7]: 90% (active)
- growth inhibition [2, 8]: 94% (active)
- growth inhibition ([2]; at 50.0 µM): 92.7% (active)
- growth inhibition [3, 7]: 100% (active)
- growth inhibition [3, 8]: 100% (active)
- growth inhibition ([3]; at 50.0 µM): 92.8% (active)
- growth inhibition [4, 7]: 99% (active)
- growth inhibition [4, 8]: 99% (active)
- growth inhibition ([4]; at 50.0 µM): 91.5% (active)
- growth inhibition [5, 7]: 100% (active)
- growth inhibition [5, 8]: 97% (active)
- growth inhibition ([5]; at 50.0 µM): 91.3% (active)
- growth inhibition [6, 7]: 78% (active)
- growth inhibition [6, 8]: 95% (active)
- growth inhibition ([6]; at 50.0 µM): 90.2% (active)

Compound: CC(C)c1oc(=O)cc2c1C(O)C1OC(=O)C3(C)C(O)C4OC4C2(C)C13 (stereo not given)
- growth inhibition [1, 7]: 8%
- growth inhibition [1, 8]: 65%
- growth inhibition ([1]; at 50.0 µM): 31.9%
- growth inhibition [2, 7]: 10%
- growth inhibition [2, 8]: 81% (active)
- growth inhibition ([2]; at 50.0 µM): -10.8%
- growth inhibition [3, 7]: 10%
- growth inhibition [3, 8]: 72% (active)
- growth inhibition ([3]; at 50.0 µM): 25.1%
- growth inhibition [4, 7]: 19%
- growth inhibition [4, 8]: 71% (active)
- growth inhibition ([4]; at 50.0 µM): 15.9%
- growth inhibition [5, 7]: 2%
- growth inhibition [5, 8]: 76% (active)
- growth inhibition ([5]; at 50.0 µM): 17.4%
- growth inhibition [6, 7]: 11%
- growth inhibition [6, 8]: 86% (active)
- growth inhibition ([6]; at 50.0 µM): 18.4%

Compound: CC(CCc1ccccc1)NC(C)C(O)c1ccc(O)cc1 (stereo not given)
- growth inhibition [1, 7]: 1%
- growth inhibition [1, 8]: 32%
- growth inhibition ([1]; at 50.0 µM): 49%
- growth inhibition [2, 7]: 4%
- growth inhibition [2, 8]: 55%
- growth inhibition ([2]; at 50.0 µM): 28.6%
- growth inhibition [3, 7]: 23%
- growth inhibition [3, 8]: 66%
- growth inhibition ([3]; at 50.0 µM): 52.2%
- growth inhibition [4, 7]: 9%
- growth inhibition [4, 8]: 42%
- growth inhibition ([4]; at 50.0 µM): 68.3%
- growth inhibition [5, 7]: 9%
- growth inhibition [5, 8]: 40%
- growth inhibition ([5]; at 50.0 µM): 64.8%
- growth inhibition [6, 7]: 45%
- growth inhibition [6, 8]: 71% (active)
- growth inhibition ([6]; at 50.0 µM): 78.1% (active)

Compound: NCCNCCN1CC1
- growth inhibition [1, 7]: -2%
- growth inhibition [1, 8]: 0%
- growth inhibition ([1]; at 50.0 µM): 64.9%
- growth inhibition [2, 7]: 1%
- growth inhibition [2, 8]: 1%
- growth inhibition ([2]; at 50.0 µM): 0.35%
- growth inhibition [3, 7]: 1%
- growth inhibition [3, 8]: -1%
- growth inhibition ([3]; at 50.0 µM): 39.9%
- growth inhibition [4, 7]: -2%
- growth inhibition [4, 8]: -3%
- growth inhibition ([4]; at 50.0 µM): 19.1%
- growth inhibition [5, 7]: -1%
- growth inhibition [5, 8]: -6%
- growth inhibition ([5]; at 50.0 µM): 33%
- growth inhibition [6, 7]: -1%
- growth inhibition [6, 8]: -1%
- growth inhibition ([6]; at 50.0 µM): 40%
